Assay results from PubChem BioAssay AID1159580 (chemical genetic matrix, 2015).
Several values for one entry are separate records, joined by “and”; a condition that tells them apart may be missing. Equal values may be shown once. Among all 5,500 compounds or so, about 2,000 (36%) were called active. Not shown: some 18% with an inconclusive outcome. Cut-off read from the data, not from the text of the source: active = normalized growth mostly below about 0.91 (no sharp cut-off); inconclusive = no clear call, values can overlap the other calls; inactive = mostly above about 0.92. The list shows a part of the results.

Test: chemical genetic growth profiling, strain panel (AID 1159580);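 note: tested at 20 µM; growth read once vehicle control cultures reached saturation at 30 °C; 1 = growth at the plate median or of vehicle wells; lower values mean less growth of the strain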
Conditions: S. cerevisiae deletion strains, growth OD

Measured: normalized growth

CC1CNCCN1S(=O)(=O)c1cccc2cnccc12 (stereo unspecified)
inactive: locus YAL013W, strain DEP1, stronger effect = lower value 1.01 and 1 | locus YAL040C, strain CLN3, stronger effect = lower value 1.09 and 0.997 | locus YCL061C, strain MRC1 (second series), stronger effect = lower value 0.998 and 1.01 | locus YDR150W, strain NUM1, stronger effect = lower value 1 | locus YDR363W, strain ESC2, stronger effect = lower value 0.993 and 1.01 | locus YER002W, strain NOP16, stronger effect = lower value 0.988 and 1.01 | locus YGR078C, strain PAC10, stronger effect = lower value 1.01 | locus YMR263W, strain SAP30, stronger effect = lower value 1 | locus YNL153C, strain GIM3, stronger effect = lower value 0.991 | locus YNL175C, strain NOP13, stronger effect = lower value 0.996 and 0.999 | locus YNL197C, strain WHI3, stronger effect = lower value 1.01 | locus YNL224C, strain SQS1, stronger effect = lower value 1.02 | locus YNL322C, strain KRE1, stronger effect = lower value 0.999 | locus YOR083W, strain WHI5 (second series), stronger effect = lower value 1 and 1.03 | locus YPL055C, strain LGE1, stronger effect = lower value 1.01 | locus YPL241C, strain CIN2, stronger effect = lower value 0.996
